Data published in PubChem BioAssay (EPA / NIEHS).
Inconclusive results are not listed. Activity calls are given as the source filed them. Rule for the calls: active = hit-call score of the fitted dose curve at least 0.9, where 1 is the maximum; inconclusive = response in the unintended direction; inactive = score below 0.9.

These compounds were tested against Glucocorticoid receptor (Homo sapiens) (UniProt P04150) (assay: NVS_NR_hGR: NovaScreen (NVS) Nuclear Receptor Binding Assay for human Glucocorticoid Receptor (GR) (AID 2283363)).
Chain of Glucocorticoid receptor (Homo sapiens) (P04150 whole entry, looked up): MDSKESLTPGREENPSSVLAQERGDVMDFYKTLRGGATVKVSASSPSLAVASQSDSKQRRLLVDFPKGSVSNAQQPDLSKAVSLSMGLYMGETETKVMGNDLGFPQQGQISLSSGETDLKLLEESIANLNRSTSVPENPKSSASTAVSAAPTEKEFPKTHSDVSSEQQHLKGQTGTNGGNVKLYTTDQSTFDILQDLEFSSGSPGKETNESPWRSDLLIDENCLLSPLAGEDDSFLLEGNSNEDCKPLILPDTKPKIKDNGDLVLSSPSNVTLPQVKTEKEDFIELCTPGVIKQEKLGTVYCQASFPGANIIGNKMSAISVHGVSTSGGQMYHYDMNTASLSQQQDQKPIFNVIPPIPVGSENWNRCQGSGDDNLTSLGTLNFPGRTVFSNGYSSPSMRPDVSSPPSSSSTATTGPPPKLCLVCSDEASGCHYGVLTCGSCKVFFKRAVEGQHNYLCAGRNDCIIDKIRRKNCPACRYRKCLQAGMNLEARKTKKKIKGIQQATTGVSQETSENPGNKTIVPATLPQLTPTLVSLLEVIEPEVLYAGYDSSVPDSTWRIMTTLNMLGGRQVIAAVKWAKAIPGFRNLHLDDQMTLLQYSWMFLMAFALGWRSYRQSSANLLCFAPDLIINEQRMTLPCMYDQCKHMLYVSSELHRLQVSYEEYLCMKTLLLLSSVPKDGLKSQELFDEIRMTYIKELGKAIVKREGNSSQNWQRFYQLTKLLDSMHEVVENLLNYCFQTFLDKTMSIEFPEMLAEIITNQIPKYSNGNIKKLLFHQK
Description: NVS_NR_hGR is a biochemical, single-readout assay that uses extracted gene-proteins in a cell-free assay. Measurements were taken 16 hours after chemical dosing in a 96-well plate.NVS_NR_hGR is one of one assay component(s) measured or calculated from the NVS_NR_hGR assay. It is designed to make measurements of radioligand binding, a form of binding reporter, as detected with scintillation counting signals by Filter-based radiodetection technology.Data from the assay component NVS_NR_hGR was analyzed into 1 assay endpoint. This assay endpoint, NVS_NR_hGR, was analyzed in the positive analysis fitting direction relative to DMSO as the negative control and baseline of activity. Using a type of binding reporter, loss-of-signal activity can be used to understand changes in the binding as they relate to the gene NR3C1. Furthermore, this assay endpoint can be referred to as a primary readout, because the performed assay has only produced 1 assay endpoint. To generalize the intended target to other relatable targets, this assay endpoint is annotated to the nuclear receptor intended target family, where the subfamily is steroidal.
Binding assays used specific radioligands (tritiated, iodinated) with non-radioactive competitive displacement ligands in agonist or antagonist protocols (as indicated) and various reference compounds and inhibitors to titrate specific binding to receptors and transporters. Most enzyme assays (CYPs, kinases, phosphatases, proteases, HDACs) used recombinant protein and specific substrates (fluorescence mostly, some colorimetric and radioactive) and inhibitors, followed by a biochemical separation of substrate and product. All assays for the biochemical HTS were initially run in duplicate at a single concentration (10 uM for CYP450 assays and 25 uM for all others). […] Each assay was run with positive and negative controls, and concurrent controls on every plate. The follow-up (secondary) screen tested active chemical-pairs in concentration series, as well as a few additional assays not tested in the primary screen, some selected negative inactives, and several cases re-run in the concentration series for confirmatory purposes.

Row | Compound | AC50 | outcome
1 | COc1ccc(N=Nc2cc(C)c(N=Nc3ccc(S(=O)(=O)O)cc3)cc2OC)cc1 | 1.91 µM (active) | 
2 | Cc1ccc(S(N)(=O)=O)cc1 |  | inactive
3 | CCCCC(CC)COC(=O)c1ccc(O)cc1 (stereo not given) | 3.11 µM (active) | 
4 | Cc1ccc(S(=O)(=O)Oc2ccc(N=Nc3ccc(-c4ccc(N=Nc5c(O)ccc6cc(S(=O)(=O)O)cc(S(=O)(=O)O)c56)c(C)c4)cc3C)cc2)cc1 | 0.548 µM (active) | 
5 | CCOc1ccc(NC(=O)CC(C)=O)cc1 | 1.99 µM (active) | 
6 | Nc1ccc2cc(S(=O)(=O)O)cc(O)c2c1N=Nc1ccccc1C(F)(F)F | 5.65 µM (active) | 
7 | CCCCCCCCc1ccc(S(=O)(=O)O)cc1 | 17 µM (active) | 
8 | [O-]n1ccccc1=S.[O-]n1ccccc1=S.[Zn+2] | 0.776 µM (active) | 
9 | CCC(C)c1cc([N+](=O)[O-])cc([N+](=O)[O-])c1OC(=O)OC(C)C (stereo not given) | 5.81 µM (active) | 
10 | Oc1c(Cl)cc(Cl)c(Cl)c1Cc1c(O)c(Cl)cc(Cl)c1Cl | 4.34 µM (active) | 
11 | C=C1CC[C@H](O)C/C1=C/C=C1\CCC[C@]2(C)[C@@H]([C@H](C)/C=C/[C@H](C)C(C)C)CC[C@@H]12 | 25 µM (active) | 
12 | CCC(=O)O[C@@H]1C[C@H]2CC[C@]1(C)C2(C)C |  | inactive
13 | CCCCCCCCCCCCCCN(CCO)CCO | 8.13 µM (active) | 
14 | CCOc1ccc(N=Nc2ccc(C=Cc3ccc(N=Nc4ccc(OCC)cc4)cc3S(=O)(=O)O)c(S(=O)(=O)O)c2)cc1 | 3.4 µM (active) | 
15 | CCCCCCCCC=CCCCCCCCC1=NCCN1CCO | 5.02 µM (active) | 
